The record followed here is PubChem BioAssay (NCI).

This is part of a sample that, as a whole, favours compounds with a hit. Of some 83,000 tested, about 20% had one in any assay.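 Single-concentration screen, 48 h exposure, 96-well plates. Endpoint: percent growth. Below 10 = active.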 A number with no mark means an inactive call. Calls of active or inactive are those of the source.

Among the test systems are NCI-H23 lung; NCI-H226 lung; NCI-H322M lung; HOP-62 NSCLC; NCI-H460 lung; HOP-92 NSCLC; A549/ATCC NSCLC; 786-0 renal; COLO 205 colon; DU-145 prostate; K-562 leukemia; MALME-3M melanoma; MDA-MB-231 breast; RXF 393 renal; SF-268 CNS; SF-295 CNS; SF-539 CNS; UACC-257 melanoma; M14 melanoma.
What all share (assay): NCI-60 one-dose screen, 48 h (100 = growth as untreated, 0 = no growth, -100 = all killed)
Details in all cases: 10 µM unless noted

Consider `c1ccc2nc(Cn3c[n+](Cc4ccc5ccccc5n4)c4ccccc43)ccc2c1`, for which the growth with NCI-H23 lung is 32%; in the assay on NCI-H226 lung, 37.1%; in the assay on NCI-H322M lung, 78.1%; in the assay with HOP-62 NSCLC, 53.8%; in the assay with NCI-H460 lung, 32.4%; in the assay on HOP-92 NSCLC, -8.16% (active). Also, the growth was 54% with A549/ATCC NSCLC; 66.7% with 786-0 renal; 6.96% (active) in the assay on COLO 205 colon; 60.8% in the assay on DU-145 prostate; 17.8% in the assay with K-562 leukemia; 20.3% in the assay on MALME-3M melanoma. Moreover, the growth is 26.4% in the assay on MDA-MB-231 breast; 44.1% in the assay with RXF 393 renal; 54.9% in the assay on SF-268 CNS; 55.5% with SF-295 CNS; 41.5% in the assay on SF-539 CNS; -9.49% (active) in the assay with UACC-257 melanoma. In addition, in the assay on M14 melanoma, the growth is 21.7%.
On to `N#Cc1c(-c2ccccc2)cc(-c2ccccc2)n(CCCCC(=O)O)c1=O`, for which the growth in the assay with NCI-H23 lung is 90%; in the assay on NCI-H226 lung, 91%; in the assay with NCI-H322M lung it was 98.6%; in the assay on HOP-62 NSCLC it was 90.9%; with NCI-H460 lung, 102%; with HOP-92 NSCLC, 93.7%. The growth was 94.7% with A549/ATCC NSCLC; 93.7% with 786-0 renal; 108% in the assay with COLO 205 colon; 107% in the assay with DU-145 prostate; 80.8% in the assay on K-562 leukemia; 87.8% in the assay on MALME-3M melanoma. In addition, the growth was 91% in the assay with MDA-MB-231 breast; 89.7% in the assay with RXF 393 renal; 94% with SF-268 CNS; 82.8% in the assay on SF-295 CNS; 93.5% in the assay with SF-539 CNS; 94.1% with UACC-257 melanoma. Also, the growth in the assay on M14 melanoma is 86.4%.
On to `O=C1C=CC(=O)N1c1ccccc1N1C(=O)C=CC1=O`, for which the growth in the assay with NCI-H23 lung was 115%; in the assay with NCI-H226 lung, 101%; with NCI-H322M lung, 122%; with HOP-62 NSCLC, 94.5%; in the assay with NCI-H460 lung, 111%; in the assay with HOP-92 NSCLC, 82.8%. Besides, the growth is 121% with A549/ATCC NSCLC; 110% in the assay on 786-0 renal; 57.7% in the assay on COLO 205 colon; 110% with DU-145 prostate; 50.2% in the assay on K-562 leukemia; 144% in the assay with MALME-3M melanoma. Moreover, the growth is 92.6% in the assay on MDA-MB-231 breast; 111% in the assay with RXF 393 renal; 97.7% in the assay with SF-268 CNS; 125% in the assay with SF-295 CNS; 100% with SF-539 CNS; 115% with UACC-257 melanoma. Also, the growth with M14 melanoma was 110%.
Turning to `COc1ccc(-c2cc(-c3cccnc3)nc3sc(C(=O)Nc4ccccc4)c(N)c23)cc1OC`, the growth is 87.8% in the assay on NCI-H23 lung; 77.2% in the assay with NCI-H226 lung; 79.3% in the assay with NCI-H322M lung; 84.3% in the assay on HOP-62 NSCLC; 44.3% with NCI-H460 lung; 24.9% in the assay with HOP-92 NSCLC. The growth with A549/ATCC NSCLC is 74.2%; in the assay with 786-0 renal, 63.9%; in the assay on COLO 205 colon it was 72.6%; with DU-145 prostate, 54.6%; in the assay with K-562 leukemia it was 34.2%; in the assay on MALME-3M melanoma it was 109%. Further, the growth in the assay with MDA-MB-231 breast was 69.7%; in the assay on RXF 393 renal it was 76%; with SF-268 CNS, 69%; in the assay with SF-295 CNS, 77.2%; with SF-539 CNS, 73.3%; in the assay on UACC-257 melanoma it was 107%. Further, in the assay on M14 melanoma, the growth was 66.3%.
On to `OC(c1ccccc1)C(NCc1ccccc1)c1ccccc1` (configuration not stated), for which the growth in the assay on NCI-H23 lung is 93.5%; with NCI-H226 lung, 97.7%; with NCI-H322M lung, 97.8%; in the assay with HOP-62 NSCLC, 90.5%; in the assay on NCI-H460 lung, 100%; in the assay on HOP-92 NSCLC, 71.8%. The growth with A549/ATCC NSCLC was 101%; with 786-0 renal, 87.2%; with COLO 205 colon, 116%; in the assay on DU-145 prostate, 117%; in the assay with K-562 leukemia, 106%; in the assay with MALME-3M melanoma, 104%. Moreover, the growth was 98.3% in the assay on MDA-MB-231 breast; 107% in the assay with RXF 393 renal; 92.8% with SF-268 CNS; 94% in the assay on SF-295 CNS; 90.6% in the assay on SF-539 CNS; 110% in the assay on UACC-257 melanoma. In the assay with M14 melanoma, the growth is 79.9%.
As to `O=C(c1ccccc1)C(CN1CCCCC1)c1ccccc1` (configuration not stated), the growth is 91.4% in the assay with NCI-H23 lung; 91.6% in the assay with NCI-H226 lung; 88.3% in the assay on NCI-H322M lung; 68.2% in the assay on HOP-62 NSCLC; 68.7% with NCI-H460 lung; -12.2% (active) with HOP-92 NSCLC. The growth in the assay on A549/ATCC NSCLC is 79.9%; in the assay on 786-0 renal, 1.38% (active); in the assay on COLO 205 colon it was 10.1%; with DU-145 prostate, 23.2%; with K-562 leukemia it was 0.176% (active); in the assay with MALME-3M melanoma it was -3.92% (active). In addition, the growth was 22.6% with MDA-MB-231 breast; 42.4% in the assay with RXF 393 renal; 58.6% in the assay on SF-268 CNS; 98.8% with SF-295 CNS; -15.7% (active) in the assay with SF-539 CNS; 25.6% in the assay on UACC-257 melanoma. Besides, the growth in the assay with M14 melanoma was -74.3% (active).
Turning to `Cc1ccc2nc(-c3ccc(N(C)C)c(Br)c3)cn2c1`, the growth in the assay on NCI-H23 lung was 92%; with NCI-H226 lung it was 98.4%; in the assay with NCI-H322M lung, 120%; with HOP-62 NSCLC it was 93.4%; in the assay with NCI-H460 lung it was 40.3%; in the assay with HOP-92 NSCLC it was 126%. In addition, the growth in the assay on A549/ATCC NSCLC is 98.9%; in the assay on 786-0 renal it was 87.8%; in the assay on COLO 205 colon it was 89.3%; with DU-145 prostate, 93.7%; in the assay with K-562 leukemia, 29%; in the assay with MALME-3M melanoma it was 116%. The growth with MDA-MB-231 breast was 92.9%; in the assay with RXF 393 renal, 62.8%; in the assay on SF-268 CNS, 78.2%; in the assay with SF-295 CNS, 90.5%; in the assay with SF-539 CNS, 65.9%; in the assay on UACC-257 melanoma, 90.7%. Also, the growth in the assay on M14 melanoma is 78.6%.
Regarding `O=C(/C=C/c1cccc(Nc2ccnc3cc(Cl)ccc23)c1)c1ccc(Cl)cc1`, the growth in the assay with NCI-H23 lung is 45.9%; in the assay with NCI-H226 lung it was 49.5%; with NCI-H322M lung, 67.3%; with HOP-62 NSCLC it was 50.2%; in the assay with NCI-H460 lung, 66.7%; in the assay on HOP-92 NSCLC, 45.8%. Also, the growth in the assay with A549/ATCC NSCLC is 79.4%; in the assay with 786-0 renal it was 58%; in the assay on COLO 205 colon it was 80.1%; with DU-145 prostate, 59.6%; in the assay on K-562 leukemia, 14.6%; in the assay with MALME-3M melanoma it was 62.5%. The growth with MDA-MB-231 breast is 60.4%; with RXF 393 renal, 71.9%; in the assay on SF-268 CNS, 69.2%; in the assay on SF-295 CNS it was 40.2%; in the assay with SF-539 CNS it was 62.5%; in the assay with UACC-257 melanoma, 61.3%. Moreover, the growth in the assay on M14 melanoma was 54.3%.
